According to PubChem BioAssay AID2066 (NMMLSC, 2009):
Screen size: about 320,000 compounds; about 50 (0.02%) were called active. The list comes from a sample in which actives are over-represented; it also holds similar structures and randomly drawn compounds. Unmarked numbers belong to inactive results.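 The calls were made as follows: active = GFP response relative to DMSO above a set limit, near screen average plus 3 SD (cut at about 150% in these data); inconclusive = fewer than 70 cells counted for the yeast strain; inactive = the rest.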

Experiment: yeast AGP1-GFP level changes, GLN3 branch – cell-based, multiplex flow cytometry, S. cerevisiae, MLPCN library, primary screen (AID 2066);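 also: median GFP channel fluorescence of the gated AGP1 strain per well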
Conditions: 3 h, at 10 µM, hits give high values, GFP as percent of DMSO wells

Q: Which GFP response vs DMSO does the source give for `Cc1ccccc1NC(=O)C(C)c1ccc(-c2ccccc2)c(F)c1` (stereo not given) here?
A: Its GFP response vs DMSO is 97.8%.

Q: With `COc1ccccc1OCc1ccc(C(=O)NC(C)c2ccccc2)o1` (stereo not given) as the molecule, how does the GFP response vs DMSO read?
A: The GFP response vs DMSO was 95.8%.

Q: Which GFP response vs DMSO does the source give for `Cc1cc(C)nc(N2C(=O)CC(Cc3ccccc3)C2=O)n1` (stereo not given) here?
A: The GFP response vs DMSO was 112%.

Q: With `CCOc1ccc2oc(C(=O)N(CC)CC(=O)Nc3ccc(NC(C)=O)cc3)c(C)c2c1` as the molecule, how does the GFP response vs DMSO read?
A: Its GFP response vs DMSO is 103%.

Q: Which GFP response vs DMSO does the source give for `CC(C)c1ccc(NC(=O)CCN2C(=O)c3ccc([N+](=O)[O-])cc3C2=O)cc1` here?
A: The GFP response vs DMSO was 111%.

Q: For `CCn1cc(C(=O)N2CC(C)CC(C)C2)c(=O)c2cc(S(=O)(=O)N3CCCC3)ccc21` (stereo not given), which GFP response vs DMSO is on record?
A: Its GFP response vs DMSO is 93.8%.

Q: Which GFP response vs DMSO does the source give for `Cn1nnnc1SCC(=O)Nc1cccc(S(=O)(=O)N2CCCCC2)c1` here?
A: Its GFP response vs DMSO is 77.3%.

Q: With `COc1cccc(NC(=O)C(Sc2nc3ccccc3c(=O)n2CC(C)C)c2ccccc2)c1` (stereo not given) as the molecule, how does the GFP response vs DMSO read?
A: The GFP response vs DMSO was 98.7%.

Q: With `Cn1nccc1C(=O)NC1CCCc2c1cnn2-c1ccc(F)cc1F` (stereo not given) as the molecule, how does the GFP response vs DMSO read?
A: The GFP response vs DMSO was 95.7%.

Q: Which GFP response vs DMSO does the source give for `CC1=CC=CN2C1=NC(=O)CC2(C)C(=O)N(CC(=O)NC1CCCC1)c1ccccc1C` (stereo not given) here?
A: The GFP response vs DMSO was 99.9%.

Q: Which GFP response vs DMSO does the source give for `CC(C)(C)c1ccc(C(=O)N2CCN(CCNC(=O)C(=O)Nc3ccc(F)cc3)CC2)cc1` here?
A: Its GFP response vs DMSO is 100%.

Q: With `CC(C)Cc1nnc(NC(=O)CCNC(=O)c2ccccc2Cl)s1` as the molecule, how does the GFP response vs DMSO read?
A: The GFP response vs DMSO was 105%.

Q: Which GFP response vs DMSO does the source give for `Cc1cccc(CSc2nc3c(c(=O)n2C)SCC3)c1` here?
A: The GFP response vs DMSO was 91.2%.

Q: With `N#Cc1ccccc1NC(=O)COc1c(Br)cc(Br)c2cccnc12` as the molecule, how does the GFP response vs DMSO read?
A: The GFP response vs DMSO was 96.8%.

Q: Which GFP response vs DMSO does the source give for `Cc1ccccc1OCC(=O)NNC(=O)c1ccc(-n2cncn2)c([N+](=O)[O-])c1` here?
A: Its GFP response vs DMSO is 106%.

Q: For `COc1cc(NC(=O)CCNC(=O)Cn2ccc3ccccc3c2=O)cc(OC)c1OC`, which GFP response vs DMSO is on record?
A: Its GFP response vs DMSO is 104%.

Q: For `Cc1nn2cc(-c3ccc(Cl)cc3)cnc2c1Br`, which GFP response vs DMSO is on record?
A: Its GFP response vs DMSO is 102%.

Q: With `CC1(C)NC(=O)N(CC(=O)N2CCN(S(=O)(=O)c3ccccc3F)CC2)C1=O` as the molecule, how does the GFP response vs DMSO read?
A: The GFP response vs DMSO was 95.5%.

Q: With `CC1=CC(C)(C)NC(=S)N1NC(=O)c1ccccc1Cl` as the molecule, how does the GFP response vs DMSO read?
A: The GFP response vs DMSO was 109%.

Q: Which GFP response vs DMSO does the source give for `O=C(O)c1cccc(S(=O)(=O)N2CC=C(c3ccccc3)CC2)c1` here?
A: Its GFP response vs DMSO is 101%.

Q: For `CCOC(=O)c1ccccc1NC(=O)c1c(N)n(C)c(=O)[nH]c1=O`, which GFP response vs DMSO is on record?
A: The GFP response vs DMSO was 87.3%.

Q: Which GFP response vs DMSO does the source give for `O=C(OCC(=O)N1CCCCCC1)c1cnc(Cl)c(Cl)c1` here?
A: The GFP response vs DMSO was 97.1%.

Q: Which GFP response vs DMSO does the source give for `O=C(NCc1ccc(F)cc1)C1CCN(C(=O)Nc2ccc(F)cc2)CC1` here?
A: The GFP response vs DMSO was 96.4%.

Q: Which GFP response vs DMSO does the source give for `COCCn1c(SCC(=O)Nc2ccccc2F)nc2c(c1=O)SCC2` here?
A: The GFP response vs DMSO was 96.5%.

Q: Which GFP response vs DMSO does the source give for `CC(=O)C[C@H](O)CC(=O)[C@@H]1OC(=O)[C@@H](C)C/C=C\Cc2ccccc21` here?
A: The GFP response vs DMSO was 98.2%.

Q: For `N#C/C=C/N1CCN(Cc2ccc3c(c2)OCO3)CC1`, which GFP response vs DMSO is on record?
A: The GFP response vs DMSO was 93%.

Q: Which GFP response vs DMSO does the source give for `COC(=O)c1sccc1-n1cccc1C(=O)C(=O)N1CCCCC1` here?
A: Its GFP response vs DMSO is 92.6%.

Q: For `O=C(OCC(=O)N1CCN(C(=O)c2ccco2)CC1)c1ccc(Cl)c(Cl)c1`, which GFP response vs DMSO is on record?
A: Its GFP response vs DMSO is 103%.

Q: With `CCOC(=O)C1C(=O)NCC1c1ccccc1` (stereo not given) as the molecule, how does the GFP response vs DMSO read?
A: Its GFP response vs DMSO is 109%.

Q: With `O=C1[C@@H]2C(c3cccnc3)=NO[C@@H]2C(=O)N1c1ccc(Cl)cc1Cl` as the molecule, how does the GFP response vs DMSO read?
A: Its GFP response vs DMSO is 112%.

Q: Which GFP response vs DMSO does the source give for `CCN(CC)CCCNC(=O)c1c(O)c2cc(F)cc3c2n(c1=O)C(C)CC3` (stereo not given) here?
A: Its GFP response vs DMSO is 88.3%.

Q: Which GFP response vs DMSO does the source give for `O=C(CCCOc1ccccc1)NNC(=O)c1ccc(Cl)cc1` here?
A: The GFP response vs DMSO was 109%.

Q: For `O=C(CCc1[nH]c2ccccc2c1Sc1ccccc1)N(CCO)CCO`, which GFP response vs DMSO is on record?
A: Its GFP response vs DMSO is 99.2%.

Q: Which GFP response vs DMSO does the source give for `COc1ccc(NC2=CC(=S)NC(C)(C)C2)cc1` here?
A: The GFP response vs DMSO was 99.9%.

Q: For `O=C(Nc1cc(S(=O)(=O)N2CCOCC2)ccc1N1CCOCC1)c1c(F)cccc1Cl`, which GFP response vs DMSO is on record?
A: The GFP response vs DMSO was 103%.

Q: For `COc1ccc(C(C)(C)C)cc1NC(=O)CCN1C(=O)C2CCCCC2C1=O` (stereo not given), which GFP response vs DMSO is on record?
A: The GFP response vs DMSO was 112%.

Q: For `COC(c1ccccc1)(c1ccccc1)C(Oc1nc(C)cc(C)n1)C(=O)O` (stereo not given), which GFP response vs DMSO is on record?
A: The GFP response vs DMSO was 98.3%.

Q: For `NC(=O)C1CC=CCC1C(=O)OCC(Cl)=C(Cl)Cl` (stereo not given), which GFP response vs DMSO is on record?
A: Its GFP response vs DMSO is 105%.

Q: For `CCCCN(C(=O)c1ccc2ccccc2c1)c1c(N)n(CCCC)c(=O)[nH]c1=O`, which GFP response vs DMSO is on record?
A: The GFP response vs DMSO was 92.5%.

Q: With `CCOc1ncccc1C(=O)OCC(=O)Nc1cccc(S(=O)(=O)N2CCCCCC2)c1` as the molecule, how does the GFP response vs DMSO read?
A: The GFP response vs DMSO was 100%.

Q: With `Cc1ccc(C(c2nnnn2CS(=O)(=O)c2ccc(C)cc2)N2CCC(C)CC2)cc1` (stereo not given) as the molecule, how does the GFP response vs DMSO read?
A: Its GFP response vs DMSO is 91.3%.

Q: Which GFP response vs DMSO does the source give for `C#CCO[C@@H]1C[C@H](n2cnc3c(=O)[nH]c(NC(=O)C(C)C)nc32)O[C@@H]1CO` here?
A: The GFP response vs DMSO was 87.2%.

Q: With `Cc1ccc(NC(=O)Cn2cccc2C2=NC(c3ccccc3)CO2)c(C)c1` (stereo not given) as the molecule, how does the GFP response vs DMSO read?
A: The GFP response vs DMSO was 103%.

Q: With `COc1cccc(C(=O)Nc2cc3c(cc2Br)OCCCO3)c1` as the molecule, how does the GFP response vs DMSO read?
A: Its GFP response vs DMSO is 92%.

Q: For `CN(C)N(C)C(=O)C(O)(c1ccccc1)c1ccccc1`, which GFP response vs DMSO is on record?
A: The GFP response vs DMSO was 109%.
